HP1b binding inh: inhibitors of HP1-beta chromodomain binding to methylated histone tails; P83916; AlphaScreen HP1-beta / biotin-H3K9me3 peptide binding; Potency, µM (top dose mostly 114 µM), for the others: top-dose activity change, negative = inhibition, usual class: inhibitors; 390,000 compounds, 0.56% hits; AID 540317; also: potency is read from the fitted curve at half-maximal effect; nearly all actives have a fitted effect of over 70% in size
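AlphaScreen: HP1-beta (50 nM) preformed 30 min with biotin-H3(1-18)K9me3 peptide (50 nM) in PBS pH 7.4, 0.01% Tween-20. Compound added for 30 min at RT, then streptavidin donor/nickel chelate acceptor beads (10 ug/mL) for 30 min.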
JMJD2E inh-1: blocks human JMJD2E demethylase activity | Potency, µM (series often up to 57.1 µM), without a hit: top-dose activity change, negative = inhibition, usual class: inhibitors | B2RXH2 | JMJD2E catalytic domain, FDH-coupled NADH fluorescence | 230,000 compounds, 1.6% hits | AID 2147; active = well fitted inhibition curve with a large enough effect, not every such curve was filed as active; inconclusive = small, poorly fitted or top-dose-only effect, or another doubt; inactive = no such curve, though single readings can be large or run the other way;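 also: potency is read from the fitted curve at half-maximal effect; 0% = wells with enzyme and -100% = buffer wells without enzyme; nearly all actives have a fitted effect of over 50% in size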
PI5P4Ka inh: blocks human PI5P4K alpha kinase activity; 330,000 compounds, 1.2% hits; max response, %; P48426; PI5P4Kalpha enzyme, ADP-Glo luminescence, 60 min; stronger effect = lower value; AID 652105; active = max response of -50% or lower; inconclusive = between -30% and -50%; inactive = -30% or higher; also: value at the top dose of about 77 µM; % is scaled to controls: 0 for no effect and ±100 for the full control effect
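ADP-Glo luminescence end-point after a 60 min room-temperature kinase reaction. PI5P4Kalpha and substrate in HEPES pH 7.4 buffer with EGTA, 0.1% CHAPS and 5% DMSO; ATP at 5 microM final.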
BAZ2B block: BAZ2B (human) inhibition. AlphaScreen BAZ2B-H3K14Ac peptide displacement. Potency, µM (titrated, usually from 114 µM), without a hit: top-dose activity change, negative = inhibition, most hits filed as inhibitors. 360,000 compounds, 4.4% hits. AID 504333; also: potency is read from the fitted curve at half-maximal effect; % is scaled to controls: 0 for no effect and ±100 for the full control effect; nearly all actives have a fitted effect of over 60% in size
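Complex of BAZ2B and biotin-H3K14Ac (50 nM apiece) forms over 30 min at RT, then faces library compounds up to 110 uM for another 30 min; AlphaScreen beads added, 20 min dark incubation, luminescence read.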
L3MBTL1 inh: blocks human L3MBTL1; Q9Y468; AlphaScreen L3MBTL1–H3K9me1 peptide binding; Potency, µM (top dose mostly 57.1 µM), without a hit: at the top dose activity, negative = inhibition, actives largely listed as inhibitors; 230,000 compounds, 0.66% hits; also: potency is read from the fitted curve at half-maximal effect; % is scaled to controls: 0 for no effect and ±100 for the full control effect; nearly all actives have a fitted effect of over 60% in size
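AlphaScreen assay: L3MBTL1 (50 nM final) was preincubated 30 min at room temperature with biotinylated H3(1-15)K9me1 peptide (75 nM final), then 30 min with library compounds; streptavidin donor and nickel chelate acceptor beads (10 ug/mL final) added, 30 min dark.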
JMJD2A Tudor: inhibitors of human JMJD2A Tudor domain; O75164; AlphaScreen JMJD2A-Tudor / H3K4me3 peptide binding; Potency, µM (titrated, usually from 114 µM), for inactives: at the highest dose activity change, negative = inhibition, actives largely listed as inhibitors; 390,000 compounds, 4.4% hits; also: potency is read from the fitted curve at half-maximal effect; % is scaled to controls: 0 for no effect and ±100 for the full control effect; nearly all actives have a fitted effect of over 50% in size
Target sequence (O75164 whole entry, looked up, the tested form may be a part): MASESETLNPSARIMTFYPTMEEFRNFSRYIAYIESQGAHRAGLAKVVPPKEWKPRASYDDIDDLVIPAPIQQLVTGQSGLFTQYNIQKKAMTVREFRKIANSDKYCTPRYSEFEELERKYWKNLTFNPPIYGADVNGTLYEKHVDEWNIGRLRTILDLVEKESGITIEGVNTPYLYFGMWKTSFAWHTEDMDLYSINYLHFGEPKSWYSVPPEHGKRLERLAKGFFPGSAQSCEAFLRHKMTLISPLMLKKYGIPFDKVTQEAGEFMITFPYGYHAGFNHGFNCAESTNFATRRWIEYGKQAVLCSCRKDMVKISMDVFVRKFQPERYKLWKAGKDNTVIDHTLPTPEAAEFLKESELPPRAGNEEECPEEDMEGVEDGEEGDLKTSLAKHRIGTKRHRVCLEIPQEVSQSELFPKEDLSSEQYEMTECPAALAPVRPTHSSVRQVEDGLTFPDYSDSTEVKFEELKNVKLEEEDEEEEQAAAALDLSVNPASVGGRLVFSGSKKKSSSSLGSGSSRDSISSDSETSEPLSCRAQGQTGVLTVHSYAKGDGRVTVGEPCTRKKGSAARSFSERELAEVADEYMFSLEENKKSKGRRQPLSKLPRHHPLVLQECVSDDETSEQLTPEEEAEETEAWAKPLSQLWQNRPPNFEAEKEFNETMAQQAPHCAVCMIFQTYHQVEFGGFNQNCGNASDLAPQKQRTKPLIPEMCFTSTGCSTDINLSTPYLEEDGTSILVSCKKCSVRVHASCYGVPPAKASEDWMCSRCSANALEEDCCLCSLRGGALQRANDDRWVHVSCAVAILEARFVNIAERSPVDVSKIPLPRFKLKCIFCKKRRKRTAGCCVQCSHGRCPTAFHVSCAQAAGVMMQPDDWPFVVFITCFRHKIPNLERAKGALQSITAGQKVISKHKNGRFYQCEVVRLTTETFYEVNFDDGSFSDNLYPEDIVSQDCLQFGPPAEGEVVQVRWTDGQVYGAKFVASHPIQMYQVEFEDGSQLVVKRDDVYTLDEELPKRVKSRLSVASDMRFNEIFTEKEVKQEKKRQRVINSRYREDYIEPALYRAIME
JMJD2E inh-2: confirmation of inhibitors of human JMJD2E demethylase. shares compounds with JMJD2A Tudor. Recombinant JMJD2E, FDH-coupled NADH fluorescence (FDH is formaldehyde dehydrogenase). Potency, µM (top dose mostly 56.8 µM), for the others: top-dose activity change, negative = inhibition, actives largely listed as inhibitors. 140 compounds, 93% hits
FDH counter: FDH (Pseudomonas putida) inhibition counter-screen | 140 compounds, 10% hits | FDH enzyme assay, NADH fluorescence kinetic | shares compounds with JMJD2A Tudor | Potency, µM (doses to about 56.7 µM), without a hit: top-dose activity, negative = inhibition, usual class: inhibitors
G9a confirm: inhibits human G9a histone lysine methyltransferase, hit confirmation; shares compounds with JMJD2A Tudor; G9a H3K9 monomethylation, AlphaScreen, 2 h; Potency, µM, most hits filed as inhibitors; 370 compounds, 89% hits; AID 588344; also: potency is read from the fitted curve at half-maximal effect; nearly all actives have a fitted effect of over 65% in size
RGS4 inh: inhibits human RGS4, hit validation | shares compounds with JMJD2A Tudor | Potency, µM, most hits filed as inhibitors | RGS4 GAP activity, Transcreener GDP fluorescence polarization | 25 compounds, 80% hits
Active calls of the source: *; ? = inconclusive; · = not tested or not shown; [ ] = dose if it differs, or a comment. A selection: hits, their analogues and other compounds. The true share with any hit is near 5.7%. Unless noted, calls follow the shape of the dose curve; as a rule, active = well fitted curve in the direction sought with a large enough effect; inconclusive = small, poorly fitted or top-dose-only effect, or another doubt; inactive = no such curve, though single readings can be large; an effect the other way counts as inactive or inconclusive.

SMILES	HP1b binding inh	JMJD2E inh-1	PI5P4Ka inh	BAZ2B block	L3MBTL1 inh	JMJD2A Tudor	G9a confirm	others
CCCCOc1ccc(C(=O)Nc2ccc3c(c2)N(C(C)=O)CCC3)cc1	18.3%	·	·	-7.9%	·	-7.3%	·
CCN(CC)c1ccc(NC(=O)Nc2ccc(C(C)=O)cc2)cc1	-7.2%	-6.6%	-9.6	-26.2%	-1.1%	-32.3%[57.1 µM]	0.317*
COc1ccc(N2C(=O)Cc3cc(OC)c(OC)cc3C2c2ccc(F)cc2)cc1 (centres undefined)	33.7%	·	·	-19.2%	·	-15.6%	·
Cc1ccc(NCc2nnc(SCCN3CCCCC3)n2CC2CCCO2)cc1Cl (centres undefined)	3.6%	3.7%	8.8	-0.9%	·	-20.8%	·
CCn1cnc2cc(NCc3cccc(OC)c3O)ccc21	6.8%	?	·	?	·	-35.6%	0.282*
CCN(CC(=O)Nc1ccc2c(c1)OCCO2)C(=O)c1ccc([N+](=O)[O-])s1	9.1%	·	-17.2	-33.9%	-7.3%	-14.2%	·
Cc1[nH]nc2c1C(c1ccsc1C)C(C#N)=C(N)O2 (centres undefined)	12.0%	3.2%	·	1.3%	·	-23.9%	·
COc1ccc([N+](=O)[O-])cc1NC(=O)CSc1nc(C)cc(C)n1	18.1%	0.6%	?	-3.6%	-2.6%	?	6.31*
CCN(CC)c1ccc(NC(=O)c2cncc(Br)c2)cc1	?	-9.5%	-2.9	35.5µM*	-12.6%	50.1µM*	3.55*
COc1cccc(CNc2ccc(N3CCC(C)CC3)cc2)c1OC	-69.0%	12.6µM*	·	39.8µM*	?	20µM*	2*
O=S(=O)(c1ccc(OC(F)(F)F)cc1)N1CCN(c2nc(-c3ccccc3)nc3ccccc23)CC1	30.1%	·	·	·	·	-7.8%	·
COc1ccc(Cn2ccc3nc(C)c(C(=O)Nc4ccc(OC(F)(F)F)cc4)cc3c2=O)cc1	15.3%	·	·	-11.9%	·	-20.0%	·
COc1ccc(CC(=O)NCc2nc(-c3ccccc3)no2)cc1	35.0%	-7.6%	1.7	3.1%	1.9%	-7.6%	·
O=C(Nc1ccc(N2CCCCCC2)cc1)c1ccccc1Cl	35.5µM*	-10.6%	4.2	28.2µM*	?	31.6µM*	7.08*
COc1ccc(NC(=O)c2ccc(-c3ccc(C(C)=O)cc3)o2)cn1	-19.3%	·	3.4	2.2%	8.4%	-27.4%	?
CCN1CCCC1CNC(=O)Cn1nc(C)n2nc(-c3ccccc3)cc2c1=O (centres undefined)	22.3%	·	1.1	-6.3%	·	-8.8%	·
O=C(CCN1CCC(c2ccccc2)C1)c1ccc2c(c1)OCCO2 (centres undefined)	13.2%	17.8µM*	-4.8	?	·	-23.7%	5.13*
CCOc1cccc(CNCCO)c1OCc1ccc(Cl)cc1Cl	16.0%	1.9%	-3.9	5.6%	5.2%	-11.1%	·
ONC(=NCc1ccccc1)c1ccccc1	33.2%	·	15.3	·	·	-5.6%	·
CCN(CC)c1ccc(NC(=O)c2cccnc2)cc1	8.8%	-11.8%	6.2	?	·	-25.2%	·
COc1ccc(-c2nc(C#N)c(NCc3ccccc3Cl)o2)cc1	11.4%	?	·	1.8%	·	-4.6%	·
COc1ccccc1CNC(=O)c1sc2nc3n(c(=O)c2c1C)CCC3	40.4%	·	·	-26.4%	·	-14.1%	·
COc1cccc(C(=O)NC(=S)Nc2ccc(Cl)c(C(=O)O)c2)c1	-14.2%	-4.9%	-20.2	?	·	-19.7%	·
CCc1ccc(N2C(=O)N(CC(=O)C(C)(C)C)c3ccccc3S2(=O)=O)cc1	11.7%	·	·	-0.3%	·	-15.3%	·
Oc1ccc(CN2CCCc3ccccc32)c2cccnc12	?	8.91µM*	-20.8	35.5µM*	28.2µM*	?	·	JMJD2E inh-2=1.26µM*;FDH counter=-26.8%
SMILES	HP1b binding inh	JMJD2E inh-1	PI5P4Ka inh	BAZ2B block	L3MBTL1 inh	JMJD2A Tudor	G9a confirm	others
CCc1ccc(CNC(=O)c2cccc(-n3c(C)nc4cccnc43)c2)cc1	13.7%	·	·	-5.1%	·	-24.8%	·
CCC(Sc1nnnn1C)C(=O)Nc1ccc(C(C)=O)cc1 (centres undefined)	6.5%	-2.8%	-8.7	?	·	-3.4%	11.2*
COc1ccc(S(=O)(=O)NC2CCSc3ccccc32)cc1OC (centres undefined)	10.4%	·	-9.8	1.2%	·	-25.8%	·
CCCn1cnc2cc(NCc3ccc(OC)cc3OC)ccc21	-21.0%	·	·	39.8µM*	·	?	5.76*
CCNCCC(CCC(C)C)c1ccc2c(c1)OCO2 (centres undefined)	-6.5%	?	1.1	79.4µM*	·	?	11.2*
CN(C)c1ccc(NC(=O)Nc2cccc(Cl)c2)cc1	-31.0%	0.7%	·	39.8µM*	?	?	1.42*
Cc1ccc(-n2nc3ccc(N)cc3n2)cc1	-8.7%	?	4.4	-35.5%	·	-6.0%	0.252*
Cn1c(=O)n(C)c2cc([N+](=O)[O-])c(N3CCN(S(=O)(=O)c4ccc5ccccc5c4)CC3)cc21	-2.9%	6.3%	·	-6.0%	-3.2%	-20.3%	·
CCn1c2ccccc2c2cc(CN3CCN(Cc4ccc(Br)cc4)CC3)ccc21	?	·	·	25.1µM*	·	4.47µM*	25.1*
c1csc(Cc2nn3c(-c4n[nH]c5c4CCC5)nnc3s2)c1	-15.3%	8.0%	?	?	·	?	12.6*
Cc1cc2nn(-c3ccc(F)cc3)nc2cc1N	8.2%	·	7.0	-28.5%	1.8%	-25.3%	0.564*
O=C(Nc1nc(-c2ccccn2)cs1)c1cccc(-n2cnnn2)c1	105.2%	?	-7.7	50.1µM*	?	79.4µM*	·	RGS4 inh=?
O=C(CSc1ncn(-c2ccccc2)n1)Nc1nc2ccccc2s1	-5.7%	1.1%	·	-4.7%	·	44.7µM*	3.56*
COc1cc2nc(Nc3ccc(C)c(C)c3)nc(N)c2cc1OC	6.9%	·	?	?	·	?	·
CCCCN(C)C(=O)C1CCC(CNS(=O)(=O)c2ccc(Cl)cc2)CC1 (centres undefined)	33.2%	·	·	-28.1%	·	-27.9%	·

Assay outcomes as filed in PubChem BioAssay.
